Reference: ChEMBL document CHEMBL3988442, “University of Dundee, Small-Polar-MMV Screening Library” (2021)
About 13,000 (27%) of roughly 48,000 compounds showed an effect of 50% or more. Some of the results follow.

These compounds were tested on Wolbachia pipientis (assay: Anti-Wolbachia Cell-Based Screen). Settings: 5 µM.
Assay type: functional
Parameters: scale not given: in the data most compounds retested in dose-response had high values

| SMILES | Percent Effect [%] |
| --- | --- |
| CC(C)NC(=O)C1CN(C(=O)c2ccco2)CC12CCOCC2 (centres undefined) | 3.507 |
| CNC(=O)N1C[C@H]2N(c3ncccn3)CCC[C@@]2(C(=O)NCC2CC2)C1 | 110.5 |
| COCC(=O)N1CCC2(CCCN(Cc3ccc(Cl)cc3)CC2)CC1 | -3.814 |
| CC(=O)NC(Cc1c[nH]c2cc(F)ccc12)C(=O)Nc1nonc1C (centres undefined) | -8.72 |
| Cc1cccc(-c2ccc(C(=O)NCC3CCOC3)c(=O)[nH]2)c1 (centres undefined) | 2.342 |
| c1ccc(-c2noc(CN3CCc4c(ncn4C4CC4)C3)n2)nc1 | -14.25 |
| NCCCn1nc(C(F)(F)F)c2c1CCC2 | 77.67 |
| CN(C)CCN1CCO[C@H]2CN(C(=O)c3ccsc3)C[C@H]21.O=C(O)C(F)(F)F.O=C(O)C(F)(F)F | 117.2 |
| CC(C)[C@H]1CN(C(=O)CO)C[C@@H]1N(C)C | 109.8 |
| Cc1nc(CN2CCC3(CC2)CC(=O)N(C)c2ccccc23)cs1.O=C(O)C(F)(F)F | -15.31 |
| Fc1ccc(NCc2ncc[nH]2)cc1Br | -22.04 |
| COCCN(Cc1ccccn1)C(=O)CC1OCCc2ccsc21 (centres undefined) | 1.398 |
| CCOCCN1CCN(CC(=O)NC2(C#N)CCCC2)CC1CC (centres undefined) | -13.43 |
| CN(C)CCCNc1ncnc2cccc(F)c12 | -15.41 |
| CC(=O)N(Cc1noc(C2CC2)n1)C1CCN(Cc2cccnc2)C1 (centres undefined) | 56.34 |
| CCc1nccn1C1CCCN(C(=O)c2cnc[nH]2)C1 (centres undefined) | 2.73 |
| CCCOc1cc(C)c2c(c1C)C[C@H]([C@H](C)C(=O)O)CC2 | -9.304 |
| N#CCCN(C(=O)CCc1cccnc1)c1ccc2c(c1)OCCO2 | 88.06 |
| CN(CCO)C(=O)c1coc(CN2CCN(c3ccccc3F)CC2)n1 | 24.23 |
| CC(C)CC(NC(=O)c1cnn(C)c1)C(=O)Nc1cc[nH]n1 (centres undefined) | -3.159 |
| Cc1nc(N2Cc3cnn(Cc4ccc(F)cc4)c3C2)no1 | -13.57 |
| CCN1CC(C(=O)NCc2ccnc(-n3ccnc3C)c2)CC1=O (centres undefined) | 5.504 |
| CC(NCc1cccn1C)c1noc(-c2ccc(Cl)cc2)n1 (centres undefined) | -2.056 |

| SMILES | Percent Effect [%] |
| --- | --- |
| CC(=O)N1CCCC1c1cccc(Cc2ccccc2F)n1 (centres undefined) | 1.098 |
| O=C1NCC(c2ccc(F)cc2)Cc2[nH]c(CCN3CCCC3)nc21 (centres undefined) | 95.37 |
| Cc1nc(C)n(C2CCCN(C(=O)c3csnn3)C2)n1 (centres undefined) | -2.311 |
| O=C(CC1CCCO1)Nc1cccc(N2CCN(CC3CC3)CC2)c1 (centres undefined) | -9.056 |
| COc1ncccc1CNC(=O)N1CCC(CNC(C)=O)CC1 | 18.77 |
| CC(C)N1CCC2(CC1)CC(CC(N)=O)c1ccc(F)cc12.O=C(O)C(F)(F)F (centres undefined) | 14.5 |
| Cc1nc(C(=O)NCCS(=O)(=O)N2CCCC2)cs1 | 99.98 |
| Cn1cccc1C(=O)N1CCc2ncc(Cn3cccn3)n2CC1 | -10.36 |
| CCOc1ccccc1CN(CC)Cc1ccc(S(C)(=O)=O)cc1 | 14.95 |
| C[C@@H](NCc1cccc(Cl)c1)c1onc(-c2ccc(F)cc2)c1C(=O)O.Cl | -9.594 |
| CCN(Cc1noc(C2CCC2)n1)C(=O)CCc1cc2n(n1)CCNC2 | -16.19 |
| Cl.Cl.O=C(NC[C@H]1OC[C@@H](NC2CCNCC2)[C@@H]1O)C1CCCC1 | -10.79 |
| Cc1cccnc1CC(C)N(C)C(=O)c1ccoc1C (centres undefined) | -11.81 |
| CC(C)(O)CN1CCN(C(=O)c2ccn(-c3cccc(F)c3)n2)CC1 | -183.4 |
| CCN1CCN(c2ccc(C(=O)NC(C)c3ccncc3)cc2)CC1 (centres undefined) | -3.258 |
| O=C(Nc1ccccn1)C1CCN(Cc2cccc3c2OCCO3)CC1 | 88.18 |
| CCn1nnc2c1C(COCCN(C)C)CN(S(C)(=O)=O)C2.O=C(O)C(F)(F)F (centres undefined) | -1.029 |
| Cc1cc(C)c(CNC(=O)N2CCOC(c3ccccc3)C2)c(=O)[nH]1 (centres undefined) | 99.02 |
| COC(=O)c1ccc(NC(=O)CN2CCCCC2C2OCCO2)cc1 (centres undefined) | -2.306 |
| c1ccc2nc(N3CCCC3)c(NCc3nnc4n3CCC4)nc2c1 | -27.33 |
| O=C(O)c1cccnc1N1CCN(Cc2ccc(F)cc2)C(CCO)C1 (centres undefined) | -1.62 |
| O=c1c(CN2CCCCCC2)coc(O)c1CN1CCCCCC1 | 87.67 |
| CN(CC(=O)NCc1ccccn1)CC1CCCN1c1cccnn1 (centres undefined) | -6.159 |

| SMILES | Percent Effect [%] |
| --- | --- |
| Cc1ccc(-c2nc(CN3CCn4c(nnc4C4CC4)C3)co2)cc1 | -3.724 |
| COc1ccc(Cl)cc1NCC(=O)N(Cc1ccncc1)C1CC1 | 10.17 |
| CCC1CN(C(=O)c2cc(CN(C)CCc3ccccc3)on2)CCO1 (centres undefined) | -31.04 |
| CCc1cnc(CN(C)C(C)C(=O)N2CCc3ccccc3C2)s1 (centres undefined) | -7.357 |
| O=S1(=O)CCC(S(=O)(=O)c2cccc(S(=O)(=O)N3CCOCC3)c2)C1 (centres undefined) | 94.82 |
| CCOC1CCN(C(=O)NCCc2ccn(-c3ccccc3)n2)CC1 | 152.6 |
| COc1ccc2c(C)c(C(=O)NCC3CN(S(C)(=O)=O)CCO3)oc2c1 (centres undefined) | -45.67 |
| O=C(c1ccc[nH]1)N1CCC2(CC1)COCCN(c1nccs1)C2 | 4.422 |
| Cc1noc(-c2ccc(N3CCCC(C(=O)N4CCSCC4)C3)nc2)n1 (centres undefined) | -16.11 |
| CN(Cc1cc(C2CC2)on1)C(=O)C(c1cccnc1)N1CCCC1 (centres undefined) | -7.414 |
| CCCc1nnsc1C(=O)NCC1CCN(c2ccccn2)CC1 | -9.247 |
| COCC(=O)N1CCC2(CC1)CC(N1CCN(C)CC1)CO2 (centres undefined) | -3.796 |
| COCCN1CCC2(CCC(=O)N2Cc2csc(C)n2)CC1.O=C(O)C(F)(F)F.O=C(O)C(F)(F)F | 99.3 |
| CN1CCN(C[C@H]2CC[C@@H](Cc3ccc(CN4CCCC4)cc3)O2)CC1 | -1.169 |
| Cc1ccc(C(=O)N2CCc3ncc(Cn4cccn4)n3CC2)cn1 | 106.9 |
| CCc1ccccc1CN1CC[C@@H](NC(=O)c2cccnc2)[C@H](O)C1 | -11.05 |
| Cc1cc(=O)n(CC(=O)NCCC(C)C)c(-c2cccc(Cl)c2)n1 | -16.01 |
| Cc1nc(NC(=O)NCCCN2CCC(C(N)=O)CC2)sc1C | 92.76 |
| O=C(NC1CC1)c1cc(NC(=O)N2CCOCC2)ccc1Cl | -10.77 |
| O=C(Cc1ccccc1Cl)Nc1ccn(CCN2CCOCC2)n1 | -48.65 |
| COCCn1cnc2ccc(NC(=O)c3c(C)noc3C)cc2c1=O | 114.6 |
| CN(C)C(=O)CN1C[C@@H]2CC[C@H](C1)N(Cc1ccccc1C#N)C2 | -40.35 |
| CCC(C)N1CCc2nc(N3CCCC3)nc(NC(C)C)c2C1 (centres undefined) | 120.2 |
